Results reported in PubChem BioAssay AID1825 (The Scripps Research Institute Molecular Screening Center, 2009).
The whole screen tested about 290,000 compounds, of which about 2,300 (0.79%) were called active. Only a selection was taken, and actives are over-represented in it overall. Unmarked numbers belong to inactive results. Rule as the data show it: active = inhibition above about 22%; inactive = the rest.

Test: IEC-6 cell viability reduction – luminescence, cytotoxicity control for KLF5 inhibitor project, primary screen (AID 1825);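 also: 0% = plate median of test compound wells and 100% = cytotoxic reference compound wells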
Details: IEC-6 cytotoxicity, at 5 µM, active compounds read high

| Compound | inhibition |
| --- | --- |
| O=C(Nn1cc(C(=O)N2CCN(c3ccccc3F)CC2)c2ccccc2c1=O)c1cnccn1 | 23.7% (active) |
| CC(C)OCCCNc1ncnc2c1[nH]c1ccc(F)cc12 | 31.5% (active) |
| CC(C)=CCN1CCN(Cc2cc3ccccc3[nH]2)CC1CCO (stereo not drawn) | 1.5% |
| CCOc1ccc(Cn2nnc(C(=O)NCc3ccccc3)c2N)cc1 | 4.7% |
| Cn1c(Nc2cccc(Cl)c2)nc2ccccc21 | 4.2% |
| Cc1cnc(NC(=O)c2ccccn2)s1 | 8.9% |
| CN1CCN(c2ccc(NC(=O)c3ccccc3)cc2)CC1 | -2.5% |
| O=c1cc(-c2ccccc2)[nH]c2cc(F)ccc12 | 80.7% (active) |
| COc1cccc(/C=N/Nc2ccc(Cl)nn2)c1 | -3.1% |
| Cc1ccc(C2CC(=O)NC(SCC(=O)OCc3ccccc3)=C2C#N)o1 (stereo not drawn) | -14.2% |
| COc1cc(/C=C(\C#N)c2nc3ccccc3[nH]2)ccc1O | 2% |
| CC(C)(C)NS(=O)(=O)c1ccc(NC(=O)C2CCCO2)cc1 (stereo not drawn) | -5% |
| Cc1nc(Nc2ccccc2F)c2nnn(Cc3ccccc3Cl)c2n1 | -5.6% |
| CSc1nc2ccc(NC(=O)c3c(F)cccc3F)cc2s1 | 8.5% |
| Cc1cccc(C(=O)Nc2ccc(C(=O)N/N=C/c3cccc(C)n3)cc2)c1 | 1.5% |
| COc1ccccc1-c1nc(C#N)c(N2CCC(C(N)=O)CC2)o1 | 0.7% |
| O=C1C(=O)N(CC2COc3ccccc3O2)c2ccccc21 (stereo not drawn) | 65.8% (active) |
| CCC(C)N1CC(=O)N2Cc3[nH]c4ccccc4c3C[C@H]2C1=O (stereo partly drawn) | 9.4% |
| O=C1c2ccccc2C(=O)N1c1cccc2ccccc12 | -0.4% |
| CCC(C)(C)NC(=O)/C=C/c1cc(OC)c(OC)c(S(=O)(=O)N2CCc3ccccc32)c1 | -0.4% |
| COc1ccc(NC(=O)c2cccc(Cl)c2)c[n+]1[O-] | 2.7% |
| CCc1nn(CCCC(=O)Nc2ccc(C)c(C)c2)c(=O)c2cc3occc3n12 | -1.7% |
| CC(=O)c1ccc(Oc2cc(C)nc(-n3nc(C)cc3C)n2)cc1 | 85.4% (active) |
| COc1ccc(/C=C/c2noc(-c3ccccc3OC(C)=O)n2)cc1 | -0.4% |

| Compound | inhibition |
| --- | --- |
| Fc1cccc(CSc2nnc3ccc(-c4ccncc4)nn23)c1 | -4% |
| COc1ccc(-c2cc(C(F)(F)F)nc(SCC(=O)Nc3ccc4c(c3)OCO4)n2)cc1OC | 3% |
| CCOc1cc(/C=C/c2nc3ccccc3c(=O)[nH]2)cc(Br)c1OC | 48.7% (active) |
| CCn1cc(/C=C(\NC(=O)c2cc(OC)c(OC)c(OC)c2)C(=O)N2CCN(C)CC2)c2ccccc21 | 6.9% |
| C/C(=N\NC(=O)CNc1cccc2ccccc12)c1ccc(Br)s1 | 0.2% |
| Cc1ccc(C(=O)CCC(=O)N(C)CC(=O)Nc2c(Cl)cccc2Cl)cc1 | 1.7% |
| COCCN1C(=O)N(c2ccc(Cl)cc2)C(=O)C1CC(=O)Nc1cc(OC)cc(OC)c1 (stereo not drawn) | -2.6% |
| Cc1ccc(C(=O)/C=C/c2c(C)nn(-c3ccccc3)c2Cl)cc1 | 7.3% |
| Cn1cccc1/C=N/NC(=O)c1ccc(OC(F)(F)C(F)F)cc1 | 2.6% |
| COc1ccc(C(=O)NCC(=O)N/N=C/c2cccnc2)cc1 | 3.2% |
| Cc1ccc(Nc2nc(N3CCOCC3)nc(N3CCOCC3)n2)cc1Cl | 68.1% (active) |
| Cc1nnc(NC(=O)Nc2ccc(Cl)c(Cl)c2)s1 | 4.3% |
| O=S(=O)(NCCc1ccc(Cl)cc1)c1cccs1 | 6.4% |
| COc1ccc2c(c1OC)C(=O)OC2Nc1nc(-c2ccccc2)cs1 (stereo not drawn) | 21.9% (active) |
| Cc1cccc(C(=O)N2CCN(S(=O)(=O)N3CCCCC3)CC2)c1 | -0.2% |
| CN(NC(=O)c1ccccc1F)c1nc(C(F)(F)F)nc2ccccc12 | 83.3% (active) |
| Cc1cc(C(=O)NC2CC(C)(C)Cc3c2cnn3-c2ccccc2)n[nH]1 (stereo not drawn) | 7.1% |
| O=C(CSc1ncn[nH]1)N/N=C/c1ccc(F)cc1 | 2.8% |
| CCOCCCNc1nc(-c2ccccc2)nc2ccccc12 | -4% |
| Cc1nc2sccn2c(=O)c1S(=O)(=O)NCCc1ccccc1 | -0.1% |
| CSc1nnc2ccc(-c3ccc(C)cc3)nn12 | 23.2% (active) |
| Cc1cccc(C(=O)NCCCN(C)CCCNC(=O)c2cccc(C)c2)c1 | -0.9% |
| CN(C)c1ccc(/C=N\S(=O)(=O)c2ccccc2)cc1 | -2.3% |
| CCOc1ccc(S(=O)(=O)Nc2ccc(OC)nc2)cc1 | 6.1% |
